The list is not random: actives were taken first. Their share in the collection is about 2.9%.
PG9 binder: binders of HIV-1 gp120 antibody PG9, primary screen, biochemical, TR-FRET | HIV-1 gp120 / PG9 antibody interaction | inhibition, % at 6.7 µM | actives 0.43% (n = 360,000) | TR-FRET gp120-PG9 antibody binding | AID 624416, 2012; in the data active means inhibition above about 8.5%
SKN-1 inh: suppressors of acrylamide-induced Pgst-4::GFP reporter in worms, primary screen, SKN-1 inhibitor project, whole organism, uHTS, GFP/RFP fluorescence ratio, strain VP596; C. elegans VP596 Pgst-4::GFP/RFP ratio, 24 h; inhibition, % at 21.8 µM; actives 0.49% (n = 360,000);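 active means interference check ratio from 0.5 to 1.5 plus GFP to RFP signal ratio inhibition reaching or exceeding a fixed threshold, cut at about 30% in these data, passing the limit was not always enough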
EP2 mod: EP2 receptor modulators, cAMP readout, primary screen, cell-based, HTRF cAMP, PGE2 stimulation; EP2-expressing cells, cAMP HTRF FRET, PGE2 co-stimulation; induction, % at 25 µM; actives 0.83% (n = 260,000); AID 940, 2007;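 active means compounds whose cAMP rise, as percent of the full-agonist control response, exceeds 60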;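 further: rat C6 glioma line stably carrying human EP2 under a CMV promoter; the protocol text gives 20 µM as final concentration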
Target sequence (P43116 whole entry, looked up): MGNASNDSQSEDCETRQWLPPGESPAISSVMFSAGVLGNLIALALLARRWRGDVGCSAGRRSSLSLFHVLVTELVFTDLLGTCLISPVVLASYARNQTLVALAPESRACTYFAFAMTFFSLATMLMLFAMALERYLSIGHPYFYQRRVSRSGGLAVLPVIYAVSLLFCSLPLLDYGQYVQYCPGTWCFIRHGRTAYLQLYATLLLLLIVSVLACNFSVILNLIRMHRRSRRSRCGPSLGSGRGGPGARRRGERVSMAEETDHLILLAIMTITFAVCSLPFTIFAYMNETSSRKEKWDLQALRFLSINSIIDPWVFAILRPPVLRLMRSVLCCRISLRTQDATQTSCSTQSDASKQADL
RAM network inh: inhibitors of the yeast RAM network, primary screen, dse1pr::URA3 reporter, 5-FOA selection. S. cerevisiae dse1pr::URA3 reporter, 5-FOA growth OD615, 2 d; analog-sensitive cbk1-as2 kinase mutant strain. inhibition, % at 50 µM. actives 1.8% (n = 190,000);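 active means inhibition above a set limit, 3 SD over mean compound inhibition, cut at about 8.4% in these data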;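 further: inhibition rescues growth on 5-FOA so higher OD means more RAM inhibition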
EP2 antag: human EP2 receptor antagonists, primary screen, TR-FRET cAMP, C6 glioma cells; AID 1422, 2008; actives 0.52% (n = 260,000); C6 glioma cells expressing human EP2; cells stimulated with saturating PGE2; inhibition, % at 25 µM; Prostaglandin E2 receptor EP2 subtype (Homo sapiens), P43116;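 active means percent inhibition above 40 after rounding to a whole number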;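 further: rat C6 glioma host cells with rolipram phosphodiesterase inhibitor present; the protocol text gives 20 µM as final concentration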
Rev-erbA mod: modulators of Rev-erb alpha DNA binding, primary screen, biochemical, FITC-DNA, fluorescence polarization, uHTS; activity, % at 10 µM; actives 0.79% (n = 370,000); Rev-erbα–FITC-DNA binding, 90 min; Nuclear receptor subfamily 1 group D member 1 (Homo sapiens), P20393;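 active means activity above about 14%, limit read from the data; passing the limit was not always enough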
NR1D1 mod conf: modulators of Rev-erb alpha DNA binding, confirmation, biochemical, FITC-DNA, fluorescence polarization, single point; activation, % at 25 µM; shares compounds with Rev-erbA mod; AID 1259319, 2017; actives 61% (n = 3,000); 90 min;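 active means activation at or above a set limit, or at least 3 SD above the negative control mean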
RORg counter: modulation of RORgamma DNA binding, dose response, counter-screen for Rev-erb alpha modulator project, biochemical, fluorescence polarization, FITC-DNA. shares compounds with Rev-erbA mod. purified RORgamma protein-FITC-DNA binding. IC50, µM. actives 8% (n = 910);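 active means Compounds whose fitted half-maximal concentration for disrupting protein-DNA binding is below 10 micromolar; the record names Rev-erb in its text, so the target is in doubt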
Hits are given with their value; – = inactive; · = not tested or not shown.

SMILES	PG9 binder	SKN-1 inh	EP2 mod	RAM network inh	EP2 antag	Rev-erbA mod	NR1D1 mod conf	others
COCCN(C(=O)COc1ccc(Cl)cc1)c1nnc(-c2cccnc2)s1	–	–	–	–	–	24	–
CCOc1ccc(C(=O)Nc2nnc(NC(=S)Nc3ccccc3)s2)cc1	–	–	–	–	–	–	·
COc1ccccc1C(CNS(=O)(=O)c1ccc2c(c1)oc(=O)n2C)N(C)C (stereo not drawn)	·	·	–	·	–	·	·
COc1ccc2c(c1)c(=O)oc1cc(OCC(=O)NC3CC3)ccc12	–	–	–	–	–	24	34	RORg counter=–
N#Cc1ccc(C#Cc2ccc3oc4ccccc4c(=O)c3c2)cc1	–	–	·	·	·	16	–
CSc1ccc(/C=N/NC(=O)CN2CCN(Cc3ccc(Cl)cc3)CC2)cc1	–	–	–	–	–	–	·
Cc1ccccc1-c1nnc(NC(=O)c2ccc(N3C(=O)CCC3=O)cc2)s1	–	–	–	–	–	–	·
Cc1ccc(C(=O)n2ccc3ccc(-c4ccc5ccn(Cc6ccccc6)c5c4)cc32)cc1	·	·	·	·	·	39	27
Cc1ccc(SCC(=O)N2CCOCC2)cc1	–	–	–	–	–	–	·
CCNC(=O)C[C@H]1CC[C@H]2[C@@H](COc3ccc(NC(=O)Nc4ccccc4)cc3C(=O)N2C)O1	·	·	·	·	·	33.9	13.1
COc1ccc(-c2cc3c(=O)n(CC(=O)NCc4ccc(C)cc4)ncn3n2)cc1	–	–	·	·	·	–	·
CC(=O)Nc1cccc(-c2nc3ccccc3o2)c1	–	–	·	·	·	–	·
O=C(C1CCCCC1)N1CCCC(n2nc(-c3cccs3)ccc2=O)C1 (stereo not drawn)	·	·	–	·	·	·	·
NC(=O)COc1ccc(/C=N\NC(=O)c2ccc(-c3ccccc3)cc2)cc1	–	–	·	·	·	35	21
Cn1c(SCC(=O)Nc2cccc3ccccc23)nnc1C1CCCCC1	·	·	–	·	–	·	·
O=c1[nH]c(CCl)nc2cc(-c3ccc(F)cc3)sc12	–	–	·	·	·	–	·
CCNC(=O)C[C@H]1CC[C@H]2[C@@H](COc3ccc(NC(=O)c4ccc5c(c4)OCO5)cc3C(=O)N2C)O1	·	·	·	·	·	141.2	47.6	RORg counter=–
COC(=O)/C(C#N)=C/c1c(N2CCN(c3ccc(OC)cc3)CC2)nc2c(C)cccn2c1=O	–	–	·	·	·	33	–
C[C@@H]1C=CCCO[C@]12C(=O)N(CC1CC1)c1cccc(Br)c12	–	·	·	·	·	12.9	–
CCCOC(=O)CN1CCC2(CC1)NC(=O)c1ccccc1O2	·	·	–	·	–	·	·
Cc1ccc(C(=O)/C=C/c2ccc(-c3ccc(C)cc3)o2)cc1	–	–	–	–	–	–	·
CCOc1cc(-c2nc(-c3ccncc3)no2)cc(OCC)c1OCC	–	–	–	–	–	28	–
CCOc1ncccc1C(=O)Nc1cc(S(=O)(=O)N2CCOCC2)ccc1OCC(F)(F)F	–	–	·	·	·	30.8	15.0
COc1ccc2c(c1)cc(C(=O)N[C@@H](Cc1ccccc1)C(=O)N[C@@H](C)C(=O)O)n2C	–	–	·	·	·	28.4	–
O=C1CC(c2cccc(Cl)c2)Cc2nc(N3CCN(c4ccccc4)CC3)ncc21 (stereo not drawn)	–	–	–	–	–	37	19
CCC(=O)Nc1ccc(NC(=O)CSc2ncnc3sc(C)c(C)c23)cc1	·	·	–	·	–	·	·
